According to PubChem BioAssay:
Activity calls are given as the source filed them.

How the values were obtained:
[1] = molecular target: Albumin (Bos taurus) (UniProt P02769); experiment: compounds binding labelled BSA control protein – biochemical, small-molecule microarray, Alexa647 label, 635/667 nm fluorescence, artefact control for SMM control protein annotation, profiling panel (AID 1118); conditions: BSA-A647 binding, fluorescence 635 nm, higher = more signal;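 further: score merges 667 nm emission intensity and signal-to-noise per printed compound spot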
[2] = probe aXIP binding to arrayed compounds – biochemical, NeuroSMM set, 635/667 nm fluorescence, primary screen (AID 1119); conditions: small-molecule microarray, higher = more signal, called active from +8 up or from −8 down;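 further: probe is the protein aXip251-270 applied at 1 µg/mL to compound-printed slides; binding of probe to printed compounds measured as 667 nm fluorescence plus signal to noise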
[3] = probe aNOTCH3 binding on compound microarray – biochemical, small-molecule microarray, 635/667 nm fluorescence, primary screen (AID 1120); conditions: higher = more signal;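 further: probe is a biotin-tagged antibody raised against NOTCH3 rather than NOTCH3 protein; score merges spot fluorescence near 667 nm with spot signal to noise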
[4] = probe aNOTCH2 binding on compound microarray – biochemical, small-molecule microarray, 635/667 nm fluorescence, primary screen (AID 1121); conditions: higher = more signal;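 further: score merges feature fluorescence read at 667 nm with its signal to noise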
[5] = molecular target: Carbonic anhydrase 2 (Homo sapiens) (UniProt P00918); experiment: compounds binding carbonic anhydrase 2 – biochemical, small-molecule microarray, Alexa647-labelled CAII, profiling panel (AID 1122); conditions: CAII-A647 binding fluorescence, higher = more signal
[6] = COS7 lysate on small-molecule microarray, probe aHis, 635 nm (AID 1123); conditions: COS7 cell lysate, fluorescence, higher = more signal;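 further: z-score combines 667nm fluorescence intensity with signal-to-noise per printed compound spot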
[7] = probe aLAP1 signal on lysate-treated microarray – cell lysate, small-molecule microarray, COS7 lysate, primary screen (AID 1124); conditions: probe aLAP1, fluorescence, higher = more signal;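 further: lysate comes from COS7 cells expressing LAP1 and is applied at 0.3 µg/mL; score merges spot fluorescence near 667 nm with signal-to-noise over triplicate slides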
[8] = tested on: Sam68 (KHDRBS1); experiment: compounds binding KHDRBS1 protein – biochemical, small-molecule microarray, 635 nm fluorescence, primary screen (AID 1125); conditions: higher = more signal;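 further: score merges 667 nm channel intensity with signal to noise over triplicate slides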
[9] = tested on: Chordin-like protein 2 (CHRDL2); experiment: compounds binding chordin-like 2 – biochemical, small-molecule microarray, 635 nm fluorescence, primary screen (AID 1126); conditions: fluorescence 635 nm, higher = more signal;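 further: printed compound slides probed with Chrdl2 protein at 4 µg/mL for 1 h at 4 C; score merges 667 nm emission intensity with signal to noise over three replicate slides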
[10] = molecular target: Concanavalin-A (Canavalia ensiformis) (UniProt P02866); experiment: compounds binding concanavalin A lectin – biochemical, small-molecule microarray, Alexa647 label, 635 nm, artefact control for SMM control protein annotation, primary screen (AID 1127); conditions: ConA-A647 binding fluorescence, higher = more signal;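 further: z combines 667 nm emission intensity with signal-to-noise across three replicate slides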
[11] = compounds binding Alexa647 anti-His antibody – biochemical, small-molecule microarray, 635 nm fluorescence, artefact control for SMM control protein annotation, primary screen (AID 1128); conditions: higher = more signal;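 further: score merges feature fluorescence with signal-to-noise for each printed compound spot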
[12] = tested on: Human papillomavirus type 1a E7 protein (residues 1-88); experiment: HPV1a E7 small-molecule binders, primary screen, biochemical, small-molecule microarray, residues 1-88, 635 nm (AID 1129); conditions: small-molecule microarray binding, fluorescence 635 nm; higher = more signal
[13] = molecular target: Focal adhesion kinase 1 (Homo sapiens) (UniProt Q05397); experiment: PTK2 protein binding on printed compound slides – biochemical, small-molecule microarray, 635/667 nm fluorescence, BSA, DTT, primary screen (AID 1130); conditions: 635 nm fluorescence, higher = more signal;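 further: composite of spot emission at 667 nm and signal to noise over triplicate slides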
[14] = tested on: Fibrinogen (Alexa647-labelled); experiment: Alexa647-fibrinogen binding to printed small molecules – biochemical, small-molecule microarray, 635/667 nm fluorescence, artefact control for SMM control-protein annotation, profiling panel (AID 1131); conditions: fibrinogen-A647 binding fluorescence, higher = more signal;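 further: z-score merges 667 nm fluorescence with per-spot signal-to-noise over triplicate slides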
[15] = molecular target: Follistatin (Homo sapiens) (UniProt P19883); experiment: FST protein binding to printed compounds – biochemical, small-molecule microarray, 635/667 nm fluorescence, primary screen (AID 1132); conditions: 635 nm fluorescence, higher = more signal
[16] = molecular target: Fibroblast growth factor 2 (Homo sapiens) (UniProt P09038); experiment: basic fibroblast growth factor binding to printed compounds – biochemical, small-molecule microarray, 635/667 nm fluorescence, primary screen (AID 1133); conditions: FGF2, fluorescence 635/667, higher = more signal
[17] = JC-1 mitochondrial potential readout, lung cancer cells – cell-based, A549, JC-1 fluorescence, basal, 24 h, 100 nL, profiling panel (AID 1138); conditions: higher = more signal;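 further: A549 lung adenocarcinoma cells under basal conditions with no added stimulus; test concentration not given here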
[18] = tested on: Lefty1; experiment: Lefty1 protein binding to printed compounds – biochemical, small-molecule microarray, 635/667 nm fluorescence, primary screen (AID 1139); conditions: fluorescence 635/667, higher = more signal
[19] = tested on: wheat germ agglutinin (Triticum aestivum), Alexa647-labelled; experiment: Alexa647-WGA lectin binding to printed small molecules – biochemical, small-molecule microarray, 635/667 nm fluorescence, artefact control for SMM control-protein annotation, profiling panel (AID 1140); conditions: WGA-A647 binding, 635 nm fluorescence, higher = more signal;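 further: score merges 667 nm feature emission with signal to noise over triplicate slides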
[20] = molecular target: Luciferin 4-monooxygenase (Photinus pyralis) (UniProt P08659); experiment: inhibition of purified Photinus pyralis luciferase – biochemical, luminescence, purified enzyme, 2006 set, primary screen (AID 1141); conditions: purified firefly luciferase, SteadyGlo luminescence, 30 min; higher = more signal, called active from +8 up or from −8 down;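 further: cell-free assay with purified firefly luciferase at 100 ng per well in PBS; test concentration not given here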
Chain of Luciferin 4-monooxygenase (Photinus pyralis) (P08659 whole entry, looked up): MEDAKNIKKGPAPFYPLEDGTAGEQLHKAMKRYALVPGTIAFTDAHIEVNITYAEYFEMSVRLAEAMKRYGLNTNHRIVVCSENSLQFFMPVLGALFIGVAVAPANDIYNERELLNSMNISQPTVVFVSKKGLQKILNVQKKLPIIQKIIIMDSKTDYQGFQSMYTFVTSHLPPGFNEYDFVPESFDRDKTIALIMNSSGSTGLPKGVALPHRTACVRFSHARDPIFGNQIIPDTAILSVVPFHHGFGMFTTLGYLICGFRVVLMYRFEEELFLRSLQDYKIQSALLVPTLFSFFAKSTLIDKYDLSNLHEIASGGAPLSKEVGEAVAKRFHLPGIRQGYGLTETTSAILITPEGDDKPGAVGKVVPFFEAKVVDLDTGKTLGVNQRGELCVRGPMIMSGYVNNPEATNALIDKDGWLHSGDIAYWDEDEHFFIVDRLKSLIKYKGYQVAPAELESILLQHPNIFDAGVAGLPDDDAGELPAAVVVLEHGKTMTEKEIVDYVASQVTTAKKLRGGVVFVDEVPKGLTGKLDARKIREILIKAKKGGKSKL

Chain of Albumin (Bos taurus) (P02769 whole entry, looked up): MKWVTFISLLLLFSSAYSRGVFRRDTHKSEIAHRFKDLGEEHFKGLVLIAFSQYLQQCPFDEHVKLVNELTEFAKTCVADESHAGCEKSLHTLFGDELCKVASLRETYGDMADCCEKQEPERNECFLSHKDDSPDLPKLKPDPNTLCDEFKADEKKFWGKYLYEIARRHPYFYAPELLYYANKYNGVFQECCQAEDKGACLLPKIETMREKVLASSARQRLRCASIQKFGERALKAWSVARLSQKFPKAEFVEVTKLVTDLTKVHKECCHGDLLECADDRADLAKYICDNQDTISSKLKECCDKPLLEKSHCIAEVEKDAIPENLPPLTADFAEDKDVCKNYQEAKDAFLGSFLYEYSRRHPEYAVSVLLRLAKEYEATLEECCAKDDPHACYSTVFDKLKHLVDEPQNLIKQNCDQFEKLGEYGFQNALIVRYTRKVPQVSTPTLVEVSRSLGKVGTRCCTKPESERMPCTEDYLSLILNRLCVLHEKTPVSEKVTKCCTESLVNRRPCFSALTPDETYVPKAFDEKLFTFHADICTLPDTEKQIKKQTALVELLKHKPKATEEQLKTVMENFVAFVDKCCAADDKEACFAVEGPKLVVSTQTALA
Chain of Follistatin (Homo sapiens) (P19883 whole entry, looked up): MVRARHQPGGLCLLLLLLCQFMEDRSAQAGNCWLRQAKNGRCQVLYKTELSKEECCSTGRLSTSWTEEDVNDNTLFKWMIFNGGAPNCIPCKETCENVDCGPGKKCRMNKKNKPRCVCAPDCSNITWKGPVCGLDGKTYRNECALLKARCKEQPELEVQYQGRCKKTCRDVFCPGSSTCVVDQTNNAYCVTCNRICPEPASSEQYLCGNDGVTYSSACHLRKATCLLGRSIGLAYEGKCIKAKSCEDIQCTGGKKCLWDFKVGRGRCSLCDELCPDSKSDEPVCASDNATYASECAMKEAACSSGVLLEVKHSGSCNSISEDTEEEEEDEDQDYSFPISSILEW
Chain of Concanavalin-A (Canavalia ensiformis) (P02866 whole entry, looked up): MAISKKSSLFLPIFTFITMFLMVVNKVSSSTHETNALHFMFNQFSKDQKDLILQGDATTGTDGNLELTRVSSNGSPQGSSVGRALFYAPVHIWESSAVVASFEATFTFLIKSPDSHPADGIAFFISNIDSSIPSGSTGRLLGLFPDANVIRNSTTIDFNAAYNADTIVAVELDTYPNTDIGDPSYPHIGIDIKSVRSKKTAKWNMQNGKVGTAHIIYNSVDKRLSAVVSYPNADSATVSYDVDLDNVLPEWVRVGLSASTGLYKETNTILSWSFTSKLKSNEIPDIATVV
Chain of Fibroblast growth factor 2 (Homo sapiens) (P09038 whole entry, looked up): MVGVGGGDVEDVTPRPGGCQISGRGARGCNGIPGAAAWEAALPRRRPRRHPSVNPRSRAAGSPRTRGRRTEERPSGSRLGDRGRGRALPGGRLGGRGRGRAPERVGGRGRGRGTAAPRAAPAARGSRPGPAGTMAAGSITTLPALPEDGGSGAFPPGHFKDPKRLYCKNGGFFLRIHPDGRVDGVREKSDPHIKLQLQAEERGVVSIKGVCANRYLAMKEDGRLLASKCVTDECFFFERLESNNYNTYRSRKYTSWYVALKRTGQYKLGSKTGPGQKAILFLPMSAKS
Chain of Focal adhesion kinase 1 (Homo sapiens) (Q05397 whole entry, looked up): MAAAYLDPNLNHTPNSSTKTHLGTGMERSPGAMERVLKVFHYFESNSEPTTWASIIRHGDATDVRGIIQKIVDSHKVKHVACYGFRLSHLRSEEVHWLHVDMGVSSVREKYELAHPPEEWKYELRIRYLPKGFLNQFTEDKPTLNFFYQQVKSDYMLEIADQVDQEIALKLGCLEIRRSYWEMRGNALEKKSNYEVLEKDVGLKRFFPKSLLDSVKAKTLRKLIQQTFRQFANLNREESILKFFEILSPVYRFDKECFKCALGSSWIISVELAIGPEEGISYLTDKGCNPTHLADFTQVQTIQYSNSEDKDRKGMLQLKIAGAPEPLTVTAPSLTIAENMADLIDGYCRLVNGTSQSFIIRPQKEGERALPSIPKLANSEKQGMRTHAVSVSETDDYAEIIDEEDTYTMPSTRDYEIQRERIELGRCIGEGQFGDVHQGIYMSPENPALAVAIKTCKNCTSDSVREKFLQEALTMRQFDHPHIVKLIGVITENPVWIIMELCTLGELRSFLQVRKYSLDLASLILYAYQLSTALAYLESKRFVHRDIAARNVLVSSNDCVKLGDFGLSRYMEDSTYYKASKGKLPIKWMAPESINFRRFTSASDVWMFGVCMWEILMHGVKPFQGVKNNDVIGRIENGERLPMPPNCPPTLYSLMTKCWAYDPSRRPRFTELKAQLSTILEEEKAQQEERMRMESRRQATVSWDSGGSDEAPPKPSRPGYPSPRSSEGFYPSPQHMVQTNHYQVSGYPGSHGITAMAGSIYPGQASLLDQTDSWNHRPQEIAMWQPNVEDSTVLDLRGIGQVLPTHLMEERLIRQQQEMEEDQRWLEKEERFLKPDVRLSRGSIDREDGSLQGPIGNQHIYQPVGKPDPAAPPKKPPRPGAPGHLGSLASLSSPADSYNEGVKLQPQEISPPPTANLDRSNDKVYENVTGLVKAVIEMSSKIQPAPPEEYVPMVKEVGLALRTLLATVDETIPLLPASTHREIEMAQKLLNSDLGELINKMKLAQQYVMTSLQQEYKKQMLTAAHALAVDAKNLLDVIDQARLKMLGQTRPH

Compound	composite z-score [1]	composite Z-score [2]	composite z-score [3]	composite z-score [4]	composite z-score [5]	composite z-score [6]	composite z-score [7]	composite z-score [8]	composite z-score [9]	composite z-score [10]	composite z-score [11]	composite z-score [12]	composite z-score [13]	composite z-score [14]	composite z-score [15]	composite z-score [16]	z-score [17]	composite z-score [18]	composite z-score [19]	z-score [20]
C=CCN1C(=O)[C@]2(O[C@H](CCO)[C@@H]([Si](C)(C)c3ccc(OC)cc3)[C@@H]2C)c2ccccc21	0.482	-0.291 (inactive)	-0.157	-0.129	0.277	0.621	-0.116	-0.241	-0.884	0.201	0.0171	0.745	-0.0378	0.641	-0.862	-0.14	-1.83	0.058	0.134	-0.43 (inactive)
COCCn1c(C(=O)N2CCCC2)cc2c1C[C@H]1CN(C(=O)c3ccccc3)[C@@](Cc3ccccc3)(C(=O)OC)[C@@H]21	1.03	0.239 (inactive)	0.676	0.6	0.676	3.14	0.403	1.29	-0.133	1.11	1.09	0.822	1.54	0.948	0.298	0.121	0.109	0.334	1.11	2.58 (inactive)
CCN(CC)c1ccc(N2CC=CC34O[C@@H]5C=CCOC(=O)[C@@H]5[C@H]3C(=O)N(CCO)[C@@H]4C2=O)cc1 (stereo not given in full)	-0.869	2.39 (inactive)	0.0035	-0.24	0.913	-0.368	-0.714	-0.683	-1.83	-1.14	-0.305	-0.508	-0.856	-0.602	-0.721	-1.44	1.41	-1.35	-1.38	-1.47 (inactive)
COc1cc2c(cc1O)C(c1ccc(CN3CCCC3)cc1)N(Cc1ccc([N+](=O)[O-])o1)CC2 (stereo not given)	0.847	0.27 (inactive)	0.0469	-0.0959	0.91	0.542	0.774	-0.768	-0.881	0.387	0.27	-0.96	-0.537	0.121	-0.147	0.253	1	-0.606	0.522	-0.659 (inactive)
COC(=O)[C@]1(CO)N=C(c2ccc(OCCCO)cc2)O[C@@H]1c1ccccc1CN=[N+]=[N-]	-0.421	0.277 (inactive)	-0.122	-0.127	0.7	1.25	0.0153	0.363	0.265	0.257	0.477	0.286	0.1	-0.353	0.996	0.435	-0.232	0.341	-0.342	-0.676 (inactive)
